Our source for the cell proliferation values is the supplement of paper PMC9337992.

± gives the standard deviation of the averaged measurements.

This experiment relates to MDAMB231. The experiment is described as follows: cell proliferation (confluence) relative to DMSO control; higher = less growth inhibition. The note with it: 5 uM; 6 d. The method, then:
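Epigenetic chemical probe screen: 15 TNBC cell lines, 500 cells per well in 384-well plates, treated with 5 uM of each of 36 SGC probes for 6 d. Confluency was imaged by IncuCyte ZOOM and normalised to DMSO control wells. Four replicate wells per compound.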
Compound `COc1cc(C(=O)N2CC[C@@H](O)[C@@H](N)C2)cc2nc(-c3cc4ccccc4n3CC3CC3)n(C)c12` gave a cell proliferation of 88.8 ± 9.1%.
As to `O=C(O)CNC(=O)c1c(O)c2ccccc2n(Cc2ccccc2)c1=O`, the cell proliferation amounted to 97.33 ± 0.35%.
As for `c1ccc([C@@H]2C[C@H]2NC2CCNCC2)cc1`, the figure is 98.48 ± 0.8%.
